# DT40 TDP1 no CPT – qHTS for Inhibitors of human tyrosyl-DNA phosphodiesterase 1 (TDP1): qHTS in cells in absence of CPT | DT40 Tdp1-/- hTDP1 cells, no CPT, ATP luminescence, 48 h | 420,000 tested, 15% active | Potency, µM (top dose mostly 46.2 µM), hits mostly inhibitors | AID 686978, 2013; also: nearly all actives have a fitted effect of over 55% in size
#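 Stably hTDP1-transfected Tdp1-null chicken DT40 cells were treated with library compounds minus camptothecin and grown for at least 48 hr at 37 °C, after which cellular ATP was quantified by luminescence.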
# S-ASM inh – Inhibitors of Secretory Acid Sphingomyelinase (S-ASM): qHTS | 340,000 tested, 0.006% active | AID 504937, 2011 | Sphingomyelin phosphodiesterase (Homo sapiens), P17405 | Potency, µM (highest dose often 57.5 µM), actives largely listed as inhibitors | placental ASM, HMU-PC fluorogenic substrate, 60 min
# Target sequence (P17405 47-631 limits assumed): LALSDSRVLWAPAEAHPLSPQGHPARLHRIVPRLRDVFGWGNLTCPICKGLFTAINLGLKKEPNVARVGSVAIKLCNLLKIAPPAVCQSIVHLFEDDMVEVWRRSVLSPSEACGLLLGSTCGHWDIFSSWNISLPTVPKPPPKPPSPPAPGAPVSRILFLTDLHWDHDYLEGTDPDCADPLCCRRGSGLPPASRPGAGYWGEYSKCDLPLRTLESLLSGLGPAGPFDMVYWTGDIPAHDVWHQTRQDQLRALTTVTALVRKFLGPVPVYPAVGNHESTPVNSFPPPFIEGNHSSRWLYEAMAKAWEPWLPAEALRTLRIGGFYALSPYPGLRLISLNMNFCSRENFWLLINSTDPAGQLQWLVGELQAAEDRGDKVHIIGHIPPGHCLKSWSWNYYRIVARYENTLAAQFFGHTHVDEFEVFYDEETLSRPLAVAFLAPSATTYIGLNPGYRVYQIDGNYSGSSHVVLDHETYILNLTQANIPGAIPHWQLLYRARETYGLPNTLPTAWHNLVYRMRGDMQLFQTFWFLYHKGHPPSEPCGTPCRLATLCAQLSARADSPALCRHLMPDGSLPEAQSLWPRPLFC
#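 Human placenta-derived ASM enzyme was preincubated with compound for 10 minutes at room temperature, then given fluorogenic substrate HMU-PC0 (9 uM final) for 60 minutes at 37 °C; a pH 10 stop preceded fluorescence reading at Ex 386/Em 447 nm.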
# TGFb inhibitor – qHTS for Inhibitors of TGF-b; 410,000 tested, 1.2% active; AID 588855, 2011; HepG2 CAGA-GFP TGF-b/SMAD3 reporter, GFP fluorescence, 18 h; TGF-beta stimulated, 500 pg/mL final; Potency, µM (highest dose often 46.1 µM), usual class: inhibitors; also: nearly all actives have a fitted effect of over 65% in size
#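 TGF-beta reporter screen: HEPG2 CAGA-GFP, 1% FBS, 500 pg/mL TGF-beta final, 18 h; per-cell GFP summed per well; curves fitted and categorized by class.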
# DT40 TDP1 CPT – qHTS for Inhibitors of human tyrosyl-DNA phosphodiesterase 1 (TDP1): qHTS in cells in presence of CPT; chicken DT40 Tdp1-/-;hTDP1 cells + 20 nM CPT, ATP luminescence, 48 h; Potency, µM (top dose mostly 46.2 µM), most hits filed as inhibitors; 420,000 tested, 12% active; also: nearly all actives have a fitted effect of over 55% in size
#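 Chicken DT40 Tdp1-/- cells stably complemented with human TDP1 were seeded at 400 cells/well in medium containing 20 nM camptothecin, exposed to pin-transferred compounds, and grown at 37 °C for at least 48 hr. Viability was read as ATP luminescence.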
# IL-1B inflam inh – qHTS for Inhibitors of Inflammasome Signaling: IL-1-beta AlphaLISA Primary Screen. THP-1 LPS/ATP IL-1B secretion, AlphaLISA, 16 h; stronger effect = lower value. activity change, % at 57.5 µM. 360,000 tested, 4.7% active. AID 743279, 2014; in the data active = activity change below about -50%; inconclusive = mostly about -30% to -49%
#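 THP-1 cells pretreated 1 hr with compounds (up to 57.5 uM final), then stimulated with LPS (250 ng/mL final) plus ATP (1.25 mM final); secreted IL-1B measured by AlphaLISA after 16 hr, decreased signal indicating inhibition.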
# HepG2 tox – qHTS for Inhibitors of TGF-b: Cytotox Counterscreen. AID 588856, 2011. HepG2 CAGA-GFP viability, ATP luminescence, 18 h. Potency, µM (highest dose often 46.1 µM), hits mostly cytotoxic. 410,000 tested, 0.76% active
#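 HepG2 CAGA-GFP cells (1000/well, DMEM with 1% FBS) received compound, then TGF-beta at 500 pg/mL final, and were incubated 18 hours at 37 degrees C. Viability was read by CellTiter-Glo luminescence. Media-only wells were set as complete cell-killing and DMSO as no toxicity.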
# Hits are given with their value; 0 = inactive; ? = inconclusive; - = no result shown. Sampled rows, rich in hits. Any-hit rate of the full collection: about 19%. Unless noted, calls follow the shape of the dose curve; as a rule, active = well fitted curve in the direction sought with a large enough effect; inconclusive = small, poorly fitted or top-dose-only effect, or another doubt; inactive = no such curve, though single readings can be large; an effect the other way counts as inactive or inconclusive.
SMILES,DT40 TDP1 no CPT,S-ASM inh,TGFb inhibitor,DT40 TDP1 CPT,IL-1B inflam inh,HepG2 tox
CCc1ccc(NC(=O)C2CCN(S(=O)(=O)c3c(C)noc3/C=C\c3ccc(OC)cc3)CC2)cc1,5.2µM,-,0,8.2µM,-,0
CN(C)c1ccc(CCC2C=Cc3ccccc32)cc1 (stereo not drawn),?,-,0,?,-,0
O=C(c1ccc(COc2ccccc2Br)o1)N1CCCCCC1,?,0,?,21µM,0,0
O=C1N=c2ccccc2=C1c1c(O)[nH]c2c(C(F)(F)F)cccc12,25.9µM,0,0,20.6µM,0,0
CCCN(Cc1cccs1)C(=O)Nc1cc(C)ccc1OC,16µM,-,0,?,-,0
Nc1cccc2[nH]cnc12,0,-,0,0,-,0
COc1ccccc1NS(=O)(=O)c1cc(NC(=O)c2ccccc2F)ccc1N1CCOCC1,13µM,0,0,16µM,0,0
O=C(NCc1cccnc1)C(=O)NCC(c1cccnc1)N1CCN(c2ccccc2F)CC1 (stereo not drawn),?,-,0,?,-,0
CCOc1c(OC)cccc1C1CC(=O)Nc2cc(OC)c(OC)cc21 (stereo not drawn),18µM,0,0,?,0,0
C=C(C)CSc1nc2sc3c(c2c(=O)n1-c1ccc(OC)cc1)CCN(C)C3,?,0,0,?,0,0
COc1cc(OC)c(OC)cc1/C=C/c1cc[n+](C)c2ccccc12,2µM,-,0,4µM,-,0
CCOC(=O)CN(C(=O)CN1CCC(n2nnc3cc(C)ccc32)CC1)c1ccccc1,?,0,0,?,0,0
CN1/C(=C\C(=O)COC(=O)CNC(=O)c2ccc3ccccc3c2)C(C)(C)c2ccccc21,10.3µM,0,0,18.4µM,0,0
CC(C)(C)N(NS(=O)(=O)c1ccc(F)cc1)c1ccccc1,0,0,0,0,0,0
CCOc1ccccc1N=CC1=C(O)CC(c2ccccc2)CC1=O (stereo not drawn),?,0,0,?,0,0
COc1ccc(C)cc1NC(=O)CSc1nnc(-c2cc3cccc(OC)c3o2)n1N,16.4µM,0,0,?,0,0
O=C(CCSc1ccc(Br)cc1)c1ccc(O)cc1,4.1µM,0,?,3.7µM,0,0
O=C(C[C@H]1C[C@H](C(=O)N2CCOCC2)[C@@]2(CCC3CCCC3)c3[nH]c4cc(-c5ccco5)ccc4c3CCN2C1=O)NCC12CC3CC(CC(C3)C1)C2,?,0,?,15µM,?,0
O=S1(=O)CCO[C@H]2CCCC[C@@H]2N1Cc1ccccc1Br,?,-,0,?,-,0
CCOc1ccc(CCNC(=O)CSCc2nc(-c3cccc(C)c3)oc2C)cc1OCC,13µM,-,?,?,-,0
COc1ccc(-c2cc(C(F)(F)F)nc(SCCC(=O)Nc3ccc(O)cc3)n2)cc1,-,-,?,-,-,0
COc1ccc(/C=C/C(=O)NC(=S)NNC(=O)Cc2cccs2)cc1OC,?,0,0,16.4µM,0,0
CC12CC3CC(C)(C1)CC(NCc1ccncc1)(C3)C2,0,0,0,0,0,0
CCN(CC)CCCN=C1N[C@@H](c2cccc(C(F)(F)F)c2)C(C(=O)OC)=C(C)N1CC,0,0,?,?,0,0
CC(Oc1ccc(Br)cc1)C(=O)Nc1nc(-c2ccccn2)cs1 (stereo not drawn),3.3µM,0,?,4.6µM,-99,0
COc1ccc(-c2c3c(=O)n(C)c(=O)n(C)c3cn2-c2ccccc2)cc1,13µM,0,0,26µM,0,0
COc1ccccc1OCC(=O)N(Cc1nc(-c2ccc(Cl)cc2)no1)C(C)C,16µM,0,0,?,0,0
Cc1ccc(C(=O)NCCSCc2ccccc2)cc1[N+](=O)[O-],?,0,0,?,0,0
O=C(N/N=C/c1ccc(OC(=O)c2ccccc2)cc1)c1ccc(CN2CCOCC2)cc1,12µM,0,0,?,0,0
Cc1noc(C)c1CCC(=O)NC1CCCN(Cc2ccc(CC(C)C)cc2)C1 (stereo not drawn),14.6µM,0,?,18.4µM,0,0

# From PubChem
